20 compounds from PubChem BioAssay can be followed below.

Structures are written as SMILES. Values without a mark were called inactive. For some of these results: Measured potencies and affinities stand elsewhere. The source made the active and inactive calls. Unless noted, how the calls were made is not given here.

A short description of assay [1]: antimalarial activity against Dd2 strain (AID 2302;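 active means growth inhibition above 50% at the single 2 µM test dose, taken to imply half-maximal potency below 2 µM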;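 further: 0% = DMSO untreated growth and 100% = chloroquine plus artemisinin killed control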). Conditions: P. falciparum Dd2 in RBCs, LDH growth readout, 72 h; at 2 µM; hits give high values.
A short description of assay [2]: human hepatoma cell viability loss – ATP luminescence, cytotoxicity control for P. falciparum antimalarial project, primary screen (AID 2303;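 active means inhibition above 50%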;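 further: 0% = DMSO wells and 100% = digitonin-killed cells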). Particulars: HepG2 viability, 24-48 h, at 10 µM, hits give high values.
The target of assay [3] is L-lactate dehydrogenase (Plasmodium falciparum (isolate CDC / Honduras)) (UniProt Q27743). In words: PfLDH activity inhibition – cell lysate, 3D7 strain, counter-screen for P. falciparum growth inhibition project (AID 2304).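 Further: 0% = vehicle and 100% = reference inhibitor.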 Conditions: P. falciparum 3D7 crude extract, LDH APAD/NBT absorbance; at 2 µM; hits give high values. In general terms: The purpose of a counterscreen is to sort out artefacts and off-target activity.
Chain of L-lactate dehydrogenase (Plasmodium falciparum (isolate CDC / Honduras)) (Q27743 whole entry, looked up): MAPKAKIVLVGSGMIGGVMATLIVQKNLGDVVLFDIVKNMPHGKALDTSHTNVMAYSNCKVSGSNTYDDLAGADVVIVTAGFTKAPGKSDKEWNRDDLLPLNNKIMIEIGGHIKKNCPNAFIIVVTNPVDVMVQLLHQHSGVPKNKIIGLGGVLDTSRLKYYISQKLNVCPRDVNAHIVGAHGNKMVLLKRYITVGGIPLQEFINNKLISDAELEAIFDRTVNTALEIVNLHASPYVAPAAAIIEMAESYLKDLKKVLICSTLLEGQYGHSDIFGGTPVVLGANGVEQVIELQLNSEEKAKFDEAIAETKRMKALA

Assay [4] can be described thus: inhibition of 3D7 malaria parasite growth – strain 3D7 (AID 2306).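 Further: 0% = DMSO wells and 100% = chloroquine plus artemisinin control wells.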 Conditions: P. falciparum 3D7 erythrocytic growth, LDH absorbance, 72 h; at 2 µM; hits give high values.
For assay [5], the target named is Calcium-dependent protein kinase 1 (Plasmodium falciparum (isolate 3D7)) (UniProt P62344). In words: PfCDPK1 kinase inhibitors, biochemical, TCAMS library (AID 1159585; cut-off not given, nearly all actives have IC50 up to about 0.98 µM;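 further: inhibitors leave more ATP so luminescence rises with inhibition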). Conditions: recombinant PfCDPK1, Kinase-Glo ATP depletion luminescence.
Chain of Calcium-dependent protein kinase 1 (Plasmodium falciparum (isolate 3D7)) (P62344 whole entry, looked up): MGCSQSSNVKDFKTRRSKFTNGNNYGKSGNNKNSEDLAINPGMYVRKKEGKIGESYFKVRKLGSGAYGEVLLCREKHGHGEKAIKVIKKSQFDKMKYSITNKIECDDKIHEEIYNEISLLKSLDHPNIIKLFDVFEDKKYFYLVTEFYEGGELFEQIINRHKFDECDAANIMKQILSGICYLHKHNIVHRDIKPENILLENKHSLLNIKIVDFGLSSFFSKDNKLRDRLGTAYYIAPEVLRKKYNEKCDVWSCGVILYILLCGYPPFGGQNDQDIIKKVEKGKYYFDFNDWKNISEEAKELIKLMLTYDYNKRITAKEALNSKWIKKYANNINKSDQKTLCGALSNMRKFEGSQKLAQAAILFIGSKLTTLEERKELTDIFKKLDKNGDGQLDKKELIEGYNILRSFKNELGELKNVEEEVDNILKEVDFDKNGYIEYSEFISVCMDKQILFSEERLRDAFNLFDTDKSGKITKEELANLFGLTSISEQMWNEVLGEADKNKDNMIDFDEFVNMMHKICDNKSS
Assay [6] deals with Plasmodium falciparum protein kinase 6 (PK6, PF3D7_1337100) (UniProt Q8IDW1). In words: PfPK6 kinase inhibitors, biochemical, TCAMS library (AID 1159586). Conditions: recombinant PfPK6, Kinase-Glo ATP depletion luminescence.
Chain of Plasmodium falciparum protein kinase 6 (PK6, PF3D7_1337100) (Q8IDW1 1-305): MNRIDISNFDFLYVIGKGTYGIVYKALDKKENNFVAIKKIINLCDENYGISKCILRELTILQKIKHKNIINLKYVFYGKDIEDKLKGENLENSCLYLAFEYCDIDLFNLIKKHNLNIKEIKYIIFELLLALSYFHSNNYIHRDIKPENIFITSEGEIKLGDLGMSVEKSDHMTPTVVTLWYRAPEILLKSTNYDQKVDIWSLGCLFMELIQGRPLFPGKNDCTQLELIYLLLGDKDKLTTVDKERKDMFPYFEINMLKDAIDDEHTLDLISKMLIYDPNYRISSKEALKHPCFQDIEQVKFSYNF
In assay [7] the target is Protein kinase 7 (PK7), Plasmodium falciparum 3D7 (PF3D7_0213400) (UniProt Q7YTF7). In words: inhibition of Plasmodium PK7 catalytic activity – biochemical, TCAMS antimalarial set, Kinase-Glo luminescence (AID 1159587). Conditions: recombinant PfPK7, Kinase-Glo ATP depletion luminescence. On the technique in general: In Kinase-Glo more light means more ATP remaining.
Chain of Protein kinase 7 (PK7), Plasmodium falciparum 3D7 (PF3D7_0213400) (Q7YTF7 1-343): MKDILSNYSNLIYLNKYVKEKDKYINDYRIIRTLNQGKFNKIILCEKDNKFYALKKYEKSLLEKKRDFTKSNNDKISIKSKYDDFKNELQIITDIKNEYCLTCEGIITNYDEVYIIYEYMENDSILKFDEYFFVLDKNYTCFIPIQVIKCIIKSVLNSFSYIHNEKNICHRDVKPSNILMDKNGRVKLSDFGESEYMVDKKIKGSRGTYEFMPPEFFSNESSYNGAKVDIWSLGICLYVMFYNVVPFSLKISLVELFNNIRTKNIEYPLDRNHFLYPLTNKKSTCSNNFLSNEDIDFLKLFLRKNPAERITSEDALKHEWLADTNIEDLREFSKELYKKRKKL
Assay [8] has as its target Calcium-dependent protein kinase 4 (Plasmodium falciparum (isolate 3D7)) (UniProt Q8IBS5). As to the kind of experiment: PfCDPK4 kinase inhibitors, biochemical, TCAMS library (AID 1159588; cut-off not given, nearly all actives have IC50 up to about 0.91 µM). Conditions: recombinant PfCDPK4, Kinase-Glo ATP depletion luminescence.

Chain of Calcium-dependent protein kinase 4 (Plasmodium falciparum (isolate 3D7)) (Q8IBS5 whole entry, looked up): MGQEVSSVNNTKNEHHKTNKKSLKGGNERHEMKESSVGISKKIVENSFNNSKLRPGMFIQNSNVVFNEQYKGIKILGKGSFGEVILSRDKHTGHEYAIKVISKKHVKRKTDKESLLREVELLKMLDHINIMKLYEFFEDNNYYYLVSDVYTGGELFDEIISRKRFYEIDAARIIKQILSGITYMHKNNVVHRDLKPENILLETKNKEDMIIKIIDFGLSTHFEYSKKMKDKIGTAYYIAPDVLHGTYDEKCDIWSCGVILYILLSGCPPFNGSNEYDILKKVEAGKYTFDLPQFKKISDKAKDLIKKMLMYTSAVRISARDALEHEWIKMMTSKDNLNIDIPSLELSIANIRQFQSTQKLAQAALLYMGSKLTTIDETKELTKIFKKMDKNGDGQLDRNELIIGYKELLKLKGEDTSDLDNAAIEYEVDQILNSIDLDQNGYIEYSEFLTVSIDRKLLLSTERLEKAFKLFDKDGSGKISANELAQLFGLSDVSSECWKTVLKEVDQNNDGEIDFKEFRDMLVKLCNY

In general, inhibition refers to the relative decrease from the control value, in per cent. Turning to `COc1ccc2nc(C)cc(NCc3ccc4ccccc4c3)c2c1`, the growth inhibition is 75% (active) in assay [1] and 101% (active) in assay [4]. Besides, the inhibition is 21% in assay [2] and -1% in assay [3]. The result in assay [5], in assay [6], in assay [7] and in assay [8] was inactive.

As for `Cc1ccccc1OCC(O)CNC1CCC(NCC(O)COc2ccccc2C)CC1` (stereo not given), the growth inhibition in assay [1] was 24%; in assay [4] it was 98% (active). For the same compound, the inhibition in assay [2] is 96% (active); in assay [3], 0%. Besides, the result in assay [5], in assay [6], in assay [7] and in assay [8] was inactive.

As for `Cc1ccc(S(=O)(=O)NC2CCN(c3ccnc4cc(Cl)ccc34)C2)cc1` (stereo not given), the growth inhibition was 90% (active) in assay [1] and 99% (active) in assay [4]. The inhibition in assay [2] was 21%; in assay [3], -3%. Moreover, the result in assay [5], in assay [6], in assay [7] and in assay [8] was inactive.

Take `O=S(=O)(NCCN1CCCC1)c1ccc(-c2cccc(CNCc3ccc(F)cc3)c2)s1`: the growth inhibition in assay [1] is 50% (active); in assay [4], 99% (active). For the same compound, the results for the inhibition in assay [2] and in assay [3] were 48% and 4%, respectively. For the same compound, the result in assay [5], in assay [6], in assay [7] and in assay [8] was inactive.

As for `COc1cccc2sc(Nc3nc(-c4ccccn4)cs3)nc12`, the growth inhibition was 76% (active) in assay [1] and 94% (active) in assay [4]. For the same compound, the inhibition in assay [2] is 41%; in assay [3], 4%. In addition, the result in assay [5], in assay [6], in assay [7] and in assay [8] was inactive.

In the case of `CNS(=O)(=O)c1ccc2c(c1)nc(C1CCN(CC3CCC(NC(=O)/C=C/c4ccc(Cl)c(Cl)c4)CC3)CC1)n2C` (stereo not given), the growth inhibition is 96% (active) in assay [1] and 102% (active) in assay [4]. Also, the figures for the inhibition in assay [2] and in assay [3] were 5% and -2%, respectively. The result in assay [5], in assay [6], in assay [7] and in assay [8] was inactive.

`CC(C)CCNC(=O)c1cnc2c(O)cccc2c1Nc1cccc(NC(=O)c2ccc(F)cc2)c1`: the growth inhibition was 43% in assay [1] and 93% (active) in assay [4]. The inhibition was 51% (active) in assay [2] and -1% in assay [3]. For the same compound, the outcome in assay [5], in assay [6], in assay [7] and in assay [8] was inactive.

Turning to `CCCNCc1ccc(-c2ccc(CN(CCOC)C(=O)c3cscn3)cc2)nc1`, the growth inhibition in assay [1] is 16%; in assay [4] it was 99% (active). Also, the figures for the inhibition in assay [2] and in assay [3] were 13% and 2%, respectively. Moreover, the outcome in assay [5], in assay [6], in assay [7] and in assay [8] was inactive.

For the compound `COc1ccc2nccc(NN=Cc3ccccc3)c2c1`, the results for the growth inhibition in assay [1] and in assay [4] were 99% (active) and 101% (active), respectively. Besides, the inhibition was -2% in assay [2] and -1% in assay [3]. Moreover, the result in assay [5], in assay [6], in assay [7] and in assay [8] was inactive.

Consider `COc1ccc(CNc2nc(Nc3cccc(C#N)c3)nc(Nc3cccc(C#N)c3)n2)cc1Cl`, for which the growth inhibition in assay [1] is 83% (active); in assay [4], 101% (active). In addition, the inhibition is -4% in assay [2] and 4% in assay [3]. For the same compound, the outcome in assay [5], in assay [6], in assay [7] and in assay [8] was inactive.

With `c1ccc(-c2ccc(CNCCCNc3nc4ccccc4[nH]3)cc2)cc1`, the growth inhibition in assay [1] is 0%; in assay [4] it was 95% (active). The inhibition in assay [2] was 20%; in assay [3], -4%. The outcome in assay [5], in assay [6], in assay [7] and in assay [8] was inactive.

In the case of `CNC(=O)c1cnc(Nc2ccc3[nH]c(=O)[nH]c3c2)nc1Nc1cccc(OC(C)C)c1`, the growth inhibition in assay [1] is 94% (active); in assay [4], 89% (active). Moreover, the results for the inhibition in assay [2] and in assay [3] were 18% and -8%, respectively. In addition, the outcome in assay [5], in assay [6], in assay [7] and in assay [8] was inactive.

`COc1ccc2nccc([C@@H](O)CN3CCC(NC(=O)C(c4cc5ccccc5s4)N4CCN(c5ccccc5OC)CC4)CC3)c2c1` (stereo not given in full): the growth inhibition in assay [1] was 88% (active); in assay [4] it was 100% (active). Moreover, the figures for the inhibition in assay [2] and in assay [3] were 21% and -2%, respectively. The outcome in assay [5], in assay [6], in assay [7] and in assay [8] was inactive.

With `CC(C)N1CCN(C(CN2CCN(CCCOc3cccc4ccccc34)CC2)c2ccc(F)cc2)CC1` (stereo not given), the growth inhibition in assay [1] is 75% (active); in assay [4], 101% (active). The inhibition in assay [2] was 54% (active); in assay [3] it was 4%. For the same compound, the result in assay [5], in assay [6], in assay [7] and in assay [8] was inactive.

With `COc1ccccc1C1CC(c2ccccc2)=NN1C(=O)c1ccco1` (stereo not given), the values for the growth inhibition in assay [1] and in assay [4] were 95% (active) and 97% (active), respectively. The inhibition in assay [2] is 12%; in assay [3] it was -2%. In addition, the result in assay [5], in assay [6], in assay [7] and in assay [8] was inactive.

For the compound `Fc1ccc2c(NN=Cc3ccccc3)ccnc2c1`, the growth inhibition is 99% (active) in assay [1] and 100% (active) in assay [4]. Moreover, the inhibition in assay [2] is 1%; in assay [3], 2%. Moreover, the result in assay [5], in assay [6], in assay [7] and in assay [8] was inactive.

Consider `O=C(/C=C/c1ccc(Cl)c(Cl)c1)NCCCCCN1CCC(NC(=O)Nc2cc(Cl)nc(Cl)c2)CC1`, for which the growth inhibition in assay [1] is 2%; in assay [4], 102% (active). Besides, the inhibition in assay [2] was 4%; in assay [3], -8%. Further, the outcome in assay [5], in assay [6], in assay [7] and in assay [8] was inactive.

As for `CN1CCC(C(=O)N(Cc2ccc(-c3ccc(CNCCc4ccccc4)cn3)cc2)Cc2cccc(F)c2)CC1`, the growth inhibition in assay [1] was 80% (active); in assay [4], 90% (active). Also, the inhibition in assay [2] is 30%; in assay [3] it was -4%. Also, the outcome in assay [5], in assay [6], in assay [7] and in assay [8] was inactive.

Consider `CCOC(=O)c1ccc(NC(=O)Nc2ccc(-c3ccc(-c4nc5c(C)cccc5[nH]4)s3)cc2)cc1`, for which the figures for the growth inhibition in assay [1] and in assay [4] were 100% (active) and 101% (active), respectively. Moreover, the inhibition in assay [2] was 60% (active); in assay [3] it was -4%. Moreover, the outcome in assay [5], in assay [6], in assay [7] and in assay [8] was inactive.

For `CSc1nc2cc3c(cc2n1C(=O)c1ccc(C)cc1)OCCO3`, the growth inhibition was -1% in assay [1] and 99% (active) in assay [4]. The inhibition in assay [2] and in assay [3] was -6% each time. The outcome in assay [5], in assay [6], in assay [7] and in assay [8] was inactive.
